Bioassay records (PubChem BioAssay)
Most compounds without a hit are left out; they make up all but 1% or so of the library.
PLK1 PBD inh – Plk1 (human) PBD binding inhibition | P53350 | Plk1 PBD phosphopeptide binding, fluorescence polarization | inhibition, %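 (tested at about 20 µM)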 | actives 0.13% (n = 97,000) | AID 693; in the data active means inhibition above about 34%, passing the limit was not always enough
EphB4 antag – antagonists of human EphB4-ephrin-B2 interaction; inhibition, % at 7 µM; actives 0.15% (n = 97,000); AID 720; EphB4 LBD / TNYL-RAW-Alexa532 peptide, fluorescence polarization; P54760;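 active means inhibition above the screen-wide mean inhibition plus 3 SD, cut at about 15% in these data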;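 further: 0% = DMSO wells and 100% = excess unlabeled TNYL-RAW peptide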
sEH inh – soluble epoxide hydrolase (human) inhibition. P34913. recombinant human sEH enzymatic activity assay. inhibition, % at 2 µM. actives 0.34% (n = 91,000). AID 707; in the data active means inhibition above about 80%
Target sequence (P34913 whole entry, looked up): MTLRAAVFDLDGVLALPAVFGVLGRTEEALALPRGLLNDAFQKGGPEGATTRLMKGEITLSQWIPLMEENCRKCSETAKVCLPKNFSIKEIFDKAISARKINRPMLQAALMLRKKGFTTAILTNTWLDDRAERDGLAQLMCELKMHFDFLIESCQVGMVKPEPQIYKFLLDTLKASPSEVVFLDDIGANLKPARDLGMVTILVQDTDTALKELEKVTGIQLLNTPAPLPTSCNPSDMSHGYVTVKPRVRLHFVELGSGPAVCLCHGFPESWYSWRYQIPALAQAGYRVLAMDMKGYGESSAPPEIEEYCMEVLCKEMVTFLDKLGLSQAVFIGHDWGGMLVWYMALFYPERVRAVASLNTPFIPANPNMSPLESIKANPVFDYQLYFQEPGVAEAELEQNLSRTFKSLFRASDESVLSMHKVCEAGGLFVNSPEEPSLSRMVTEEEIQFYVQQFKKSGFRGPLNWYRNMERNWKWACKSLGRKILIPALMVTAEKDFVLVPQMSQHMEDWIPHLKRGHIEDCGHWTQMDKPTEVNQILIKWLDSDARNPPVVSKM
PLK1 kinase inh – PLK1 (human) kinase inhibition. P53350. recombinant PLK1 kinase, TR-FRET peptide phosphorylation. inhibition, % at 10 µM. actives 0.53% (n = 97,000);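 active means inhibition of 50% or more in the single-concentration screen; inactive means inhibition below 50%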;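 further: 0% = DMSO max control and 100% = H-89 dihydrochloride min control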
sEH activator – increases human soluble epoxide hydrolase activity | P34913 | purified human sEH enzymatic activity, activator screen | activation, % at 2 µM | actives 0.04% (n = 91,000) | AID 717; in the data active means activation above about 37%
PLK1 inh conf – confirmation of human PLK1 kinase inhibitors; recombinant PLK1 kinase, TR-FRET peptide phosphorylation; inhibition, % at 10 µM; shares compounds with PLK1 kinase inh; actives 20% (n = 210);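 active means inhibition at or above 50% in each of two repeat confirmation tests; inconclusive means one repeat below 50% inhibition, the other above; inactive means both repeats at or below 50% inhibition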;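 further: 0% = DMSO max control and 100% = H-89 kinase-blocked min control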
TR-FRET interf – Plk1 assay compound interference counter-screen hit. shares compounds with PLK1 kinase inh. Plk1 TR-FRET assay interference, compound added post-reaction. inhibition (interference), % at 10 µM. 210 tested, under 10 active. AID 756;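 active means both duplicate runs show 50% or greater inhibition; inconclusive means only one duplicate run shows over 50% inhibition; inactive means both runs show under 50% inhibition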;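 further: 0% = DMSO max control and 100% = H-89 min control inhibited reaction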
Redox H2O2 DR – counter-screen for Plk1 PBD inhibitors: redox cycling H2O2 generation; shares compounds with PLK1 PBD inh; EC50, µM; 120 tested, under 10 active; DTT; call rule not given here
An asterisk follows results filed as active.

Results for CC(C)c1cccc(C(C)C)c1OCCn1ccnc1 ?
PLK1 PBD inh: -15; EphB4 antag: -1; sEH inh: 60; PLK1 kinase inh: 1; sEH activator: -61

What do the screens show for `CCOC(=O)c1ccc(NC(=O)c2c(O)[nH]c(=O)[nH]c2=O)cc1`?
PLK1 PBD inh: 59*; EphB4 antag: -2; sEH inh: -12; PLK1 kinase inh: 9; sEH activator: 14; Redox H2O2 DR: >50

How did Cc1nc2c(=O)n(C)c(=O)nc-2n(C)n1 do in these assays?
PLK1 PBD inh: 116*; EphB4 antag: 0; sEH inh: 32; PLK1 kinase inh: -12; sEH activator: -29; Redox H2O2 DR: 1.6*

Results for CN1/C(=C\C=C\C2=[N+](C)c3ccc4ccccc4c3C2(C)C)C(C)(C)c2ccccc21 ?
PLK1 PBD inh: -4; EphB4 antag: -75; sEH inh: -9; PLK1 kinase inh: 86*; sEH activator: 8; PLK1 inh conf: inconclusive; TR-FRET interf: 11

Results for O=C(C1CCN(S(=O)(=O)c2ccccc2)CC1)N1CCC2(CC1)OCCO2 ?
PLK1 PBD inh: 20; EphB4 antag: -5; sEH inh: 11; PLK1 kinase inh: -3; sEH activator: -9

How did CCOC(=O)C(O)(c1ccc(NC(=O)NC2CCCCC2)cc1)C(F)(F)F (centres undefined) do in these assays?
PLK1 PBD inh: 15; EphB4 antag: -3; sEH inh: 95*; PLK1 kinase inh: -2; sEH activator: -95

What do the screens show for `CCOP(=O)(OCC)C(C)(C)NC(=O)C(Cl)(Cl)Cl`?
PLK1 PBD inh: -26; EphB4 antag: 1; PLK1 kinase inh: -4

What do the screens show for `Cc1ccc(S(=O)(=O)Cc2ccc(C(=O)N3CCC4(CC3)OCCO4)o2)cc1`?
PLK1 PBD inh: 6; EphB4 antag: -8; sEH inh: 4; PLK1 kinase inh: -12; sEH activator: -3

How did N[C@@H](Cc1c[nH]c2ccccc12)c1nnc(SCc2ccccc2F)o1 do in these assays?
PLK1 PBD inh: 2; EphB4 antag: 0; sEH inh: 0; PLK1 kinase inh: -3; sEH activator: -1

Results for Cc1cc(OC(=O)c2ccco2)c2c3c(c(=O)oc2c1)CCCC3 ?
PLK1 PBD inh: -16; EphB4 antag: 15*; sEH inh: -19; PLK1 kinase inh: -3; sEH activator: 16

How did CCCNC(=O)c1c(N)n(Cc2ccco2)c2nc3ccccc3nc12 do in these assays?
PLK1 PBD inh: -26; EphB4 antag: -3; sEH inh: -7; PLK1 kinase inh: -8; sEH activator: 4

What do the screens show for `Cc1cc(OCC(=O)O)c2c3c(c(=O)oc2c1)CCCC3`?
PLK1 PBD inh: -11; EphB4 antag: 3; sEH inh: -3; PLK1 kinase inh: -9; sEH activator: 8

Results for O=C1C(=O)c2ccccc2-c2ccccc21 ?
PLK1 PBD inh: 95*; EphB4 antag: 5; sEH inh: -8; PLK1 kinase inh: 3; sEH activator: 11; Redox H2O2 DR: >50

What do the screens show for `COc1ccc(Cn2c(N)c(C(=O)NCc3ccco3)c3nc4ccccc4nc32)cc1OC`?
PLK1 PBD inh: -13; EphB4 antag: 9; sEH inh: -2; PLK1 kinase inh: 72*; sEH activator: 4; PLK1 inh conf: 71*; TR-FRET interf: -43
